From PubChem BioAssay
The list is not random: actives were taken first. Their share in the collection is about 12%.
HP1b chromo inh = HTS for Inhibitors of HP1-beta Chromodomain Interactions with Methylated Histone Tails; Chromobox protein homolog 1 (Homo sapiens), P83916; AlphaScreen HP1-beta / biotin-H3K9me3 peptide binding; Potency, µM (doses to about 114 µM), for the others: at the highest dose activity change, negative = inhibition, usual class: inhibitors; actives 0.56% (n = 390,000); AID 540317, 2011; also: nearly all actives have a fitted effect of over 70% in size
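HP1-beta protein (50 nM final) preincubated 30 min at room temperature with biotinylated H3(1-18)K9me3 peptide (50 nM) in PBS pH 7.4, 0.01% Tween-20, then compound added for 30 min. AlphaScreen streptavidin donor/nickel chelate acceptor beads (10 ug/mL final), 30 min dark, luminescence read.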
G9a block = qHTS Assay for Inhibitors of Histone Lysine Methyltransferase G9a | actives 8.8% (n = 350,000) | Potency, µM (doses to about 102 µM), inactives show at the highest dose activity, negative = inhibition, most hits filed as inhibitors | Histone-lysine N-methyltransferase EHMT2 (Homo sapiens), Q96KQ7 | G9a H3K9 monomethylation, AlphaScreen, 2 h; also: % is scaled to controls: 0 for no effect and ±100 for the full control effect; nearly all actives have a fitted effect of over 75% in size
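Readings reflect AlphaScreen signal from monomethyl-H3K9 antibody detection. HMT at 20 nM; substrate b-H3K9 500 nM; cofactor SAM 20 uM; 2 h RT reaction; compounds tested as titrations in qHTS with 15 min preincubation.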
BAZ2B block = qHTS Assay for Inhibitors of BAZ2B. Bromodomain adjacent to zinc finger domain protein 2B (Homo sapiens), Q9UIF8. AlphaScreen BAZ2B-H3K14Ac peptide displacement. Potency, µM (doses to about 114 µM), for the others: at the highest dose activity change, negative = inhibition, hits mostly inhibitors. actives 4.4% (n = 360,000). AID 504333, 2011; also: % is scaled to controls: 0 for no effect and ±100 for the full control effect; nearly all actives have a fitted effect of over 60% in size
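BAZ2B (50 nM) with biotin-H3(5-23)K14Ac peptide (50 nM) in PBS pH 7.4, 0.01% Tween-20, preformed 30 min, then compound 30 min at room temperature; top concentration 110uM. AlphaScreen streptavidin donor/nickel chelate acceptor beads (10 ug/mL final), 20 min dark, signal read.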
Sfp inh = qHTS Assay for Inhibitors of Bacillus subtilis Sfp phosphopantetheinyl transferase (PPTase) | Biochemical Sfp PPTase activity, qHTS | Potency, µM, inactives show largest response in the series, negative = inhibition, hits mostly inhibitors | actives 3.5% (n = 310,000) | AID 1490, 2009;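 also: the enzyme is Sfp with the accession as filed and its product quenches rhodamine fluorescence; 0% = enzyme reaction without inhibitor and -100% = no enzyme wells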
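Buffer: 50 mM Hepes-Na pH 7.6, 10 mM MgCl2, 0.01% Nonidet P-40, 0.01% BSA. Enzyme 15 nM, pre-exposed to compound 15 min; substrates then added and fluorescence change tracked over 30 min.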
JMJD2A Tudor inh = qHTS Assay for Inhibitors of JMJD2A-Tudor Domain; AlphaScreen JMJD2A-Tudor / H3K4me3 peptide binding; Potency, µM (titrated, usually from 114 µM), inactives show top-dose activity change, negative = inhibition, usual class: inhibitors; actives 4.4% (n = 390,000); AID 504339, 2011; also: % is scaled to controls: 0 for no effect and ±100 for the full control effect; nearly all actives have a fitted effect of over 50% in size
Active calls of the source: *; ! = a repeat was not active; [ ] = dose if it differs, or a comment. Calls follow the shape of the dose curve; as a rule, active = well fitted curve in the direction sought with a large enough effect; inconclusive = small, poorly fitted or top-dose-only effect, or another doubt; inactive = no such curve, though single readings can be large; an effect the other way counts as inactive or inconclusive. Potency is read from the fitted curve at half-maximal effect.

Screening Cc1c(CC(=O)N2CCN(C(=O)C3COc4ccccc4O3)CC2)c(=O)oc2cc(O)ccc12 (centres undefined) returned HP1b chromo inh 61%, G9a block 10%, BAZ2B block -6%[57.1 µM], Sfp inh 13% and JMJD2A Tudor inh -21%.
`O=C(c1ccc(-n2cccn2)cc1)N1CCc2c([nH]c3ccccc23)C1c1ccccn1` (centres undefined) gave HP1b chromo inh 10%, G9a block inconclusive, BAZ2B block inconclusive, Sfp inh -9% and JMJD2A Tudor inh inconclusive.
`OCCN(Cc1ccccc1)Cc1ccccc1O` gave HP1b chromo inh 79µM*, G9a block 10µM*, BAZ2B block 56µM*, Sfp inh -13% and JMJD2A Tudor inh inconclusive.
For Oc1ccccc1NCC(O)Cn1ccc2ccccc21 (centres undefined) the results were HP1b chromo inh -73%, G9a block 28µM*, BAZ2B block 50µM*, Sfp inh -27% and JMJD2A Tudor inh 2.8µM*.
CCOc1ccc(N=C2NC(=O)/C(=C/C(=O)OC)S2)cc1 was read as HP1b chromo inh 32%, G9a block 12%[59 µM], BAZ2B block -5%, Sfp inh 2% and JMJD2A Tudor inh -20%[57.1 µM].
COc1cc(NC(=O)COCc2cc(-c3ccc4c(c3)OCO4)on2)c(OC)cc1Cl was read as HP1b chromo inh 13%, G9a block -8%[59 µM], BAZ2B block 2% and JMJD2A Tudor inh -16%.
`C=CCOc1ccc(C2/C(=C(\O)c3ccc4c(c3)CC(C)O4)C(=O)C(=O)N2CCN2CCOCC2)cc1OCC` (centres undefined) gave HP1b chromo inh -13%, G9a block 20µM*, BAZ2B block 79µM*, Sfp inh -9% and JMJD2A Tudor inh 35µM*.
For COc1ccc2cc(C)c3nnc(SCC(=O)Nc4nc(-c5ccccc5)cs4)n3c2c1 the results were HP1b chromo inh 33%, G9a block -3%[12.7 µM], BAZ2B block -36%, Sfp inh 79µM* and JMJD2A Tudor inh -34%.
Screening COC(=O)Nc1ccc(S(=O)(=O)NCCCCCC(=O)O)cc1 returned HP1b chromo inh 40%, BAZ2B block 9%, Sfp inh 5% and JMJD2A Tudor inh 7%.
Screening O=C(c1ccc2c(=O)n3c(nc2c1)CCCCC3)N1CCN(Cc2ccccc2)CC1 returned HP1b chromo inh 15%, G9a block 4%[59 µM], BAZ2B block 6%, Sfp inh 15% and JMJD2A Tudor inh -14%.
`COC(=O)c1c(-c2cccc(OC)c2)csc1N` gave HP1b chromo inh -17%, G9a block 40µM*, BAZ2B block inconclusive, Sfp inh 56µM* and JMJD2A Tudor inh -24%.
Screening CC1CCCC(C)N1/N=C/c1cccc(Br)c1 (centres undefined) returned HP1b chromo inh -12%, G9a block 8%, BAZ2B block inconclusive, Sfp inh 8% and JMJD2A Tudor inh -18%.
Screening CCCCOc1ccc(CNC(=O)Cc2ccc(NC(=O)N3CCCCc4ccccc43)cc2)cc1 returned HP1b chromo inh 10%, G9a block -5%[59 µM], BAZ2B block -19% and JMJD2A Tudor inh 79µM*.
CCC(NC(=O)NNC(N)=S)(C(F)(F)F)C(F)(F)F was read as HP1b chromo inh 14%, G9a block inconclusive, BAZ2B block -13%, Sfp inh 45µM* and JMJD2A Tudor inh -19%.
`CCCc1cc(=O)oc2cc(C)c(CN3CCCC3)c(O)c12` gave HP1b chromo inh -14%, G9a block 89µM*, BAZ2B block 13µM*, Sfp inh inconclusive and JMJD2A Tudor inh 50µM*.
O=C(CS(=O)c1ccccc1[N+](=O)[O-])Oc1ccc(Br)cc1 (centres undefined) was read as HP1b chromo inh 29%, BAZ2B block inconclusive, Sfp inh -6% and JMJD2A Tudor inh -18%.
`Cc1cccc(C2c3[nH]c4ccccc4c3CCN2C(=O)c2cc3c([nH]c2=O)CCCC3)n1` (centres undefined) gave HP1b chromo inh -10%, G9a block -8%[12.7 µM], BAZ2B block 45µM*, Sfp inh 2% and JMJD2A Tudor inh inconclusive.
